Data as given in PubChem BioAssay.
Where “and” joins values, the source holds several entries; their conditions need not be identical. Equal values may be shown once. Records with an inconclusive call do not appear. Where a structure was tested more than once in an assay, its records may differ in their call. Calls of active or inactive are those of the source.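 Rule for the calls, unless noted: active = normalized viability below 100% at a tested concentration; inactive = the rest.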

Columns and labels:
[1] = growth inhibition of DIPG glioma cells, dose response, cell-based, SU-DIPG-XVII, MIPE5.0, CellTiter-Glo, qHTS (AID 1347060; cut-off not given, nearly all actives have AC50 up to about 26 µM;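 for AC50: cells exposed to compound for 48 hours before viability readout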); settings: SU-DIPG-XVII viability, CellTiter-Glo ATP luminescence
[2] = viability loss in pontine glioma line – cell-based, SU-DIPG-XXV, MIPE5.0, CellTiter-Glo, qHTS, dose response (AID 1347065; cut-off not given, nearly all actives have AC50 up to about 26 µM;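 note: cells exposed to compound for 48 hours before ATP readout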); settings: CellTiter-Glo ATP luminescence
[3] = JHH-DIPG-1 glioma cell viability, MIPE5.0 library, CellTiter-Glo luminescence, qHTS (AID 1347067; cut-off not given, nearly all actives have AC50 up to about 26 µM;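 note: cells exposed to compound for 48 hours before readout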); settings: JHH-DIPG-1 glioma viability, CellTiter-Glo ATP luminescence
[4] = SU-DIPG-XXV glioma cell viability, MIPE5.0 library, qHTS (AID 1347068; cut-off not given, nearly all actives have IC50 up to about 30 µM;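 for IC50: cells exposed to compound for 48 hours before viability readout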)
[5] = kinase inhibitors against Plasmodium liver-stage infection, cell-based, known kinase inhibitor set, luminescence, hepatoma host viability (AID 624392; call rule not given here;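 note: infected cells incubated roughly two days before readout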); settings: Plasmodium liver stage in hepatoma cells, luciferase luminescence, concentration not given here; liver cell % of control: measured here: host liver cell viability; parasite % of control: stronger effect = lower value
[6] = sensitizers of A549 cells to miR-34 induction, primary screen, imaging, A549 dox-inducible miR-34, nuclei and caspase counts (AID 1347080;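 active = compounds whose cell count with miR-34 switched on is under 0.7 times the count with it off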); settings: A549 miR-34 inducible, Hoechst nuclei count, 48 h
[7] = modifiers of HSF1 nuclear foci, imaging, Selleck Cancer Library (AID 1347162; in the data active = plate-normalised HSF1 focus index below about 0.46); settings: human cells, at 10 µM; SSMD: measured here: HSF1 foci SSMD mean; cell count: measured here: cell number; plate-normalised HSF1 focus index: stronger effect = lower value
[8] = survival rescue of mitochondrial mutant cells in low glucose, primary screen, MELAS cybrids, Rieske KO mouse fibroblasts, CellTiter-Glo (AID 1508586;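 active = mean z-score across replicates of 1.96 or higher in either the MELAS or the Rieske mutant cell line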;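 note: z relative to plate mean and SD of compound and empty wells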)
[9] = ovarian cancer cell viability with rucaparib, profiling panel, oncology-focused library, rucaparib conditional (AID 1508598); settings: patient-derived ovarian cancer cells, CellTiter-Glo viability, 144 h, stronger effect = lower value
[10] = stronger effect = lower value, cell number ratio, induced over uninduced
[11] = measured here: relative caspase fold change +Dox/-Dox
[12] = measured here: total cells with miR-34 induction, stronger effect = lower value
[13] = measured here: total cells without miR-34 induction
[14] = MELAS cybrid survival, CellTiter-Glo 48 h, stronger effect = higher value
[15] = Rieske KO mouse fibroblast survival, CellTiter-Glo 72 h
[16] = at 0.000305 µM, OCI-C5x cells, with rucaparib 10 µM, 100% = cells with rucaparib alone
[17] = at 0.000305 µM, OCI-C5x cells, without rucaparib
[18] = at 0.000305 µM, OCI-P5x cells, with rucaparib 20 µM, 100% = cells with rucaparib alone
[19] = at 0.000305 µM, OCI-P5x cells, without rucaparib
[20] = at 0.00122 µM, OCI-C5x cells, with rucaparib 10 µM, 100% = cells with rucaparib alone
[21] = at 0.00122 µM, OCI-C5x cells, without rucaparib
[22] = at 0.00122 µM, OCI-P5x cells, with rucaparib 20 µM, 100% = cells with rucaparib alone
[23] = at 0.00122 µM, OCI-P5x cells, without rucaparib
[24] = at 0.00488 µM, OCI-C5x cells, with rucaparib 10 µM, 100% = cells with rucaparib alone
[25] = at 0.00488 µM, OCI-C5x cells, without rucaparib
[26] = at 0.00488 µM, OCI-P5x cells, with rucaparib 20 µM, 100% = cells with rucaparib alone
[27] = at 0.00488 µM, OCI-P5x cells, without rucaparib
[28] = at 0.0195 µM, OCI-C5x cells, with rucaparib 10 µM, 100% = cells with rucaparib alone
[29] = at 0.0195 µM, OCI-C5x cells, without rucaparib
[30] = at 0.0195 µM, OCI-P5x cells, with rucaparib 20 µM, 100% = cells with rucaparib alone
[31] = at 0.0195 µM, OCI-P5x cells, without rucaparib
[32] = at 0.0781 µM, OCI-C5x cells, with rucaparib 10 µM, 100% = cells with rucaparib alone
[33] = at 0.0781 µM, OCI-C5x cells, without rucaparib
[34] = at 0.0781 µM, OCI-P5x cells, with rucaparib 20 µM, 100% = cells with rucaparib alone
[35] = at 0.0781 µM, OCI-P5x cells, without rucaparib
[36] = at 0.313 µM, OCI-C5x cells, with rucaparib 10 µM, 100% = cells with rucaparib alone
[37] = at 0.313 µM, OCI-C5x cells, without rucaparib
[38] = at 0.313 µM, OCI-P5x cells, with rucaparib 20 µM, 100% = cells with rucaparib alone
[39] = at 0.313 µM, OCI-P5x cells, without rucaparib
[40] = at 1.25 µM, OCI-C5x cells, with rucaparib 10 µM, 100% = cells with rucaparib alone
[41] = at 1.25 µM, OCI-C5x cells, without rucaparib
[42] = at 1.25 µM, OCI-P5x cells, with rucaparib 20 µM, 100% = cells with rucaparib alone
[43] = at 1.25 µM, OCI-P5x cells, without rucaparib
[44] = at 5 µM, OCI-C5x cells, with rucaparib 10 µM, 100% = cells with rucaparib alone
[45] = at 5 µM, OCI-C5x cells, without rucaparib
[46] = at 5 µM, OCI-P5x cells, with rucaparib 20 µM, 100% = cells with rucaparib alone
[47] = at 5 µM, OCI-P5x cells, without rucaparib

SMILES: COC1CCC(N2C(=O)CNc3ncc(-c4ccc(C(C)(C)O)nc4)nc32)CC1 (stereo not drawn)
- AC50 [1]: 9.34 µM (active)
- AC50 [2]: 11.8 µM (active)
- AC50 [3]: 16.6 µM (active)
- IC50 [4]: 14.8 µM (active)

SMILES: CC(C)(C)Sc1c(CC(C)(C)C(=O)O)n(Cc2ccc(Cl)cc2)c2ccc(OCc3ccc4ccccc4n3)cc12
- AC50 [1]: 20.9 µM (active)
- AC50 [2]: 20.9 µM (active)
- AC50 [3]: 18.6 µM (active)
- outcome [4]: inactive

SMILES: CNc1nc(C)nc(N[C@H]2CCC[C@@H](C(=O)NCc3ccc(C#N)cc3C(F)(F)F)C2)n1
- outcome [1]: inactive
- outcome [2]: inactive
- outcome [3]: inactive
- outcome [4]: inactive

SMILES: C=CC(=O)Nc1cccc(C)c1Nc1ncc2cc(-c3c(Cl)c(OC)cc(OC)c3Cl)ccc2n1
- AC50 [1]: 14.8 µM (active)
- AC50 [2]: 9.34 µM (active)
- AC50 [3]: 13.2 µM (active)
- IC50 [4]: 9.34 µM (active)

SMILES: COC(=O)c1ccc([C@H]2c3[nH]c4ccccc4c3C[C@H](C(=O)OC)N2C(=O)CCl)cc1
- AC50 [1]: 13.2 µM (active)
- AC50 [2]: 5.25 µM (active)
- AC50 [3]: 2.35 µM (active)
- IC50 [4]: 14.8 µM (active)

SMILES: CCc1ccc2nc(Nc3cc(Cc4ccccc4)nc(NC4CCC(O)CC4)n3)sc2c1 (stereo not drawn)
- AC50 [1]: 26.3 µM (active)
- AC50 [2]: 18.6 µM (active)
- AC50 [3]: 20.9 µM (active)
- outcome [4]: inactive

SMILES: N[C@@H](CCC(=O)O)C(=O)N[C@@H](Cc1c[nH]c2ccccc12)C(=O)O
- outcome [1]: inactive
- outcome [2]: inactive
- outcome [3]: inactive
- outcome [4]: inactive

SMILES: COc1ccc(S(=O)(=O)N[C@@H](CNc2nc(C)nc(N3CCC(c4ccc5c(n4)NCCC5)CC3)c2C)C(=O)O)cc1
- outcome [1]: inactive
- outcome [2]: inactive
- outcome [3]: inactive
- outcome [4]: inactive

SMILES: O=C(Nc1cccc(Cl)c1)Nc1ncc(CCNc2ncnc3ccsc23)s1
- liver cell % of control [5]: 68.4% and 82.5% and 102%
- parasite % of control [5]: 0.394% (inactive) and 0.318% (inactive) and 0.473% (active)
- AC50 [1]: 0.0166 µM (active)
- AC50 [2]: 0.525 µM (active)
- AC50 [3]: 16.6 µM (active)
- IC50 [4]: 11.8 µM (active)
- fold change [6, 10]: 1.06 (inactive)
- fold change [6, 11]: 1.09
- cell count [6, 12]: 2320
- cell count [6, 13]: 2200
- SSMD [7]: 1.43
- cell count [7]: 7300
- plate-normalised HSF1 focus index [7]: 1.08 (inactive)
- z-score [8, 14]: -0.144 (inactive)
- z-score [8, 15]: -1.82
- viability [9, 16]: 108% (inactive)
- viability [9, 17]: 107% (inactive)
- viability [9, 18]: 122% (inactive)
- viability [9, 19]: 122% (inactive)
- viability [9, 20]: 98.1% (active)
- viability [9, 21]: 97.4% (active)
- viability [9, 22]: 115% (inactive)
- viability [9, 23]: 94.7% (active)
- viability [9, 24]: 95.1% (active)
- viability [9, 25]: 96.5% (active)
- viability [9, 26]: 112% (inactive)
- viability [9, 27]: 91.7% (active)
- viability [9, 28]: 112% (inactive)
- viability [9, 29]: 109% (inactive)
- viability [9, 30]: 99.4% (active)
- viability [9, 31]: 85.1% (active)
- viability [9, 32]: 91.8% (active)
- viability [9, 33]: 109% (inactive)
- viability [9, 34]: 99.1% (active)
- viability [9, 35]: 85.1% (active)
- viability [9, 36]: 91.9% (active)
- viability [9, 37]: 103% (inactive)
- viability [9, 38]: 96.5% (active)
- viability [9, 39]: 81.4% (active)
- viability [9, 40]: 94.3% (active)
- viability [9, 41]: 108% (inactive)
- viability [9, 42]: 97.9% (active)
- viability [9, 43]: 88.4% (active)
- viability [9, 44]: 170% (inactive)
- viability [9, 45]: 150% (inactive)
- viability [9, 46]: 51.5% (active)
- viability [9, 47]: 61.4% (active)

SMILES: CN[C@@H](C)C(=O)N[C@H](C(=O)N1CCC[C@H]1c1nc(C(=O)c2ccc(F)cc2)cs1)C1CCCCC1
- outcome [1]: inactive
- outcome [2]: inactive
- outcome [3]: inactive
- outcome [4]: inactive

SMILES: O=C(O)c1cnn(-c2nc3cc(OC(F)(F)F)c(Cl)cc3[nH]2)c1
- outcome [1]: inactive
- outcome [2]: inactive
- outcome [3]: inactive
- outcome [4]: inactive

SMILES: CCCCCCCCCCCCCCCCOCCCOP(=O)(O)COC(CO)Cn1ccc(N)nc1=O (stereo not drawn)
- outcome [1]: inactive
- outcome [2]: inactive
- outcome [3]: inactive
- outcome [4]: inactive

SMILES: Nc1cc(COc2c(Cl)cc(C[C@H](N)C(=O)O)cc2Cl)c2oc(-c3ccccc3)nc2c1
- outcome [1]: inactive
- outcome [2]: inactive
- outcome [3]: inactive
- outcome [4]: inactive

SMILES: CCC(CC)CC1(C(=O)Nc2ccccc2SC(=O)C(C)C)CCCCC1
- outcome [1]: inactive
- outcome [2]: inactive
- outcome [3]: inactive
- outcome [4]: inactive
- fold change [6, 10]: 0.89 (inactive)
- fold change [6, 11]: 0.858
- cell count [6, 12]: 9550
- cell count [6, 13]: 10700
- SSMD [7]: 1.84
- cell count [7]: 6890
- plate-normalised HSF1 focus index [7]: 1.09 (inactive)
- z-score [8, 14]: -0.325 (inactive)
- z-score [8, 15]: 1.25
- viability [9, 16]: 115% (inactive)
- viability [9, 17]: 112% (inactive)
- viability [9, 18]: 92.5% (active)
- viability [9, 19]: 91.2% (active)
- viability [9, 20]: 109% (inactive)
- viability [9, 21]: 105% (inactive)
- viability [9, 22]: 97.3% (active)
- viability [9, 23]: 96% (active)
- viability [9, 24]: 111% (inactive)
- viability [9, 25]: 114% (inactive)
- viability [9, 26]: 101% (inactive)
- viability [9, 27]: 99.6% (active)
- viability [9, 28]: 127% (inactive)
- viability [9, 29]: 110% (inactive)
- viability [9, 30]: 104% (inactive)
- viability [9, 31]: 108% (inactive)
- viability [9, 32]: 110% (inactive)
- viability [9, 33]: 115% (inactive)
- viability [9, 34]: 104% (inactive)
- viability [9, 35]: 103% (inactive)
- viability [9, 36]: 99.9% (active)
- viability [9, 37]: 121% (inactive)
- viability [9, 38]: 107% (inactive)
- viability [9, 39]: 103% (inactive)
- viability [9, 40]: 113% (inactive)
- viability [9, 41]: 126% (inactive)
- viability [9, 42]: 107% (inactive)
- viability [9, 43]: 102% (inactive)
- viability [9, 44]: 110% (inactive)
- viability [9, 45]: 120% (inactive)
- viability [9, 46]: 103% (inactive)
- viability [9, 47]: 108% (inactive)

SMILES: COc1ccc(C(=O)N2CCN(C(=O)/C=C/c3ccc(Br)cc3)CC2)cc1
- outcome [1]: inactive
- outcome [2]: inactive
- outcome [3]: inactive
- outcome [4]: inactive

SMILES: Cc1cnc(NC(=O)c2cc(Oc3cnc(C(=O)N(C)C)nc3)c3cc(C)oc3c2)cn1
- outcome [1]: inactive
- outcome [2]: inactive
- outcome [3]: inactive
- outcome [4]: inactive
